We go through 22 molecules from PubChem BioAssay (EPA / NIEHS).

“And” between values parts separate entries of the source, which are not always exact repeats. Identical values can stand only once. Inconclusive results are not listed. More than one record can exist for a structure, and the calls need not agree. The source made the active and inactive calls. How the source made its calls, unless noted: active means hit-call score of the fitted dose curve at least 0.9, where 1 is the maximum; inactive means score below 0.9.

For test [1], the target named is human RAR-related Orphan Receptor beta (RORb), RORB (gene 6096) (UniProt Q92753). Nature of the test: ATG_RORb_TRANS: Attagene TRANS-FACTORIAL HepG2 Assay for human RAR-related Orphan Receptor beta (RORb) (AID 2283010; active means hit-call score of the fitted dose curve at least 0.9, where 1 is the maximum). Put shortly:
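HepG2 cells transiently transfected with GAL4-UAS reporter units expressing chimeric NR-Gal4 protein; reporter mRNA measured 24 h after dosing by RT-PCR, 6-FAM labelling and capillary electrophoresis. Gain-of-signal fitted relative to DMSO baseline.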

Test [2] addresses Retinoic acid receptor RXR-alpha (Homo sapiens) (UniProt P19793). Nature of the test: ATG_RXRa_TRANS: Attagene TRANS-FACTORIAL HepG2 Assay for human Retinoid X Receptor alpha (RXRa) (AID 2283012; active means hit-call score of the fitted dose curve at least 0.9, where 1 is the maximum). Put shortly: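 HepG2 cells transiently transfected with GAL4-UAS reporter units and chimeric RXRa-Gal4 protein, treated 24 h. Reporter mRNA measured by RT-PCR, fluorescent labelling, HpaI digestion and capillary electrophoresis. Induction fitted against DMSO.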

Test [3] deals with human Thyroid Receptor alpha (THRa1), THRA (gene 7067) (UniProt P10827). Nature of the test: ATG_THRa1_TRANS: Attagene TRANS-FACTORIAL HepG2 Assay for human Thyroid Receptor alpha (THRa1) (AID 2283014; active means hit-call score of the fitted dose curve at least 0.9, where 1 is the maximum). Summed up: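 First, HepG2 cells receive multiple GAL4-UAS reporter units and the chimeric receptor. They are then dosed for 24 h, after which RNA is reverse-transcribed, amplified, labelled, HpaI-cut and sized by capillary electrophoresis; gain relative to DMSO is scored.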
Sequence of human Thyroid Receptor alpha (THRa1), THRA (gene 7067) (P10827 whole entry, looked up, the tested form may be a part): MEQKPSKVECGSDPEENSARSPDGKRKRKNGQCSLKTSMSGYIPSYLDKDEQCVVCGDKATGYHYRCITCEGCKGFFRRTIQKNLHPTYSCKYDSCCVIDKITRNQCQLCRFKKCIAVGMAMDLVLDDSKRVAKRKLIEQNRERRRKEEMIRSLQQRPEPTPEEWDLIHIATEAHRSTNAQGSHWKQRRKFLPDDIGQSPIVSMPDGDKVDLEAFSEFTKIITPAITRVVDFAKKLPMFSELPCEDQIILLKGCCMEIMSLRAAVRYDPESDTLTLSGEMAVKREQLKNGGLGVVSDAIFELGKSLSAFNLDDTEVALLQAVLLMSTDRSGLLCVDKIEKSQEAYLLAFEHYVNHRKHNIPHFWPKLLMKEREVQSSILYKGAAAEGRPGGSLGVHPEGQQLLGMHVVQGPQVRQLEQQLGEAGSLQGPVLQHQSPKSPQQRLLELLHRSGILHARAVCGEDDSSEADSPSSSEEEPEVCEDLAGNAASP

Read-out in test [4]: E-selectin (Homo sapiens) (UniProt P16581)
Nature of the test: BSK_3C_Eselectin: BioMAP Diversity Plus: 3C Assay for Eselectin Biomarker Activity (AID 2283015).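 On outcome: cell surface E-selectin protein quantified by ELISA 24 h after dosing.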 As to conditions: primary human endothelial cells (HUVEC); actives raise or lower the signal. Summed up: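 Human vascular endothelium from umbilical vein is exposed to test chemicals for 24 h. E-selectin levels are read by ELISA and compared with DMSO controls.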

Read-out in test [5]: Interleukin-1 alpha (IL1a), IL1A (gene 3552)
Nature of the test: BSK_BE3C_IL1a: BioMAP Diversity Plus: BE3C Assay for Interleukin-1 alpha (IL1a) Biomarker Activity (AID 2283016). As to conditions: primary human bronchial epithelial cells; actives raise or lower the signal. Summed up:
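Human primary bronchial epithelial cells, 24 h chemical exposure; IL-1a quantified by ELISA, fitted bidirectionally against DMSO. Cytotoxicity assessed in parallel by SRB total-protein staining at the time of measurement.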

Read-out in test [6]: Monocyte Chemoattractant Protein-1 (MCP1), CCL2 (gene 6347)
Nature of the test: BSK_3C_MCP1: BioMAP Diversity Plus: 3C Assay for Monocyte Chemoattractant Protein-1 (MCP1) Biomarker Activity (AID 2283017). As to conditions: primary human endothelial cells (HUVEC); actives raise or lower the signal. Summed up: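 Endothelial cells from human umbilical vein are dosed with chemical, cultured 24 h, then assayed for MCP-1 by ELISA; both increases and decreases are modelled against DMSO controls.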

Read-out in test [7]: Monocyte Chemoattractant Protein-1 (MCP1), CCL2 (gene 6347)
Nature of the test: BSK_4H_MCP1: BioMAP Diversity Plus: 4H Assay for Monocyte Chemoattractant Protein-1 (MCP1) Biomarker Activity (AID 2283018). The note with it: primary human endothelial cells (HUVEC); actives raise or lower the signal. Summed up:
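Human umbilical vein endothelial cells (4H system) exposed to chemicals for 24 h in 96-well format. MCP-1 measured by ELISA; bidirectional fitting against DMSO, with SRB total-protein staining in parallel cultures for cytotoxicity.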

In test [8] the target is human RAR-related Orphan Receptor gamma (RORg), RORC (gene 6097) (UniProt P51449). Nature of the test: ATG_RORg_TRANS: Attagene TRANS-FACTORIAL HepG2 Assay for human RAR-related Orphan Receptor gamma (RORg) (AID 2283011; active means hit-call score of the fitted dose curve at least 0.9, where 1 is the maximum). Summed up: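 Activity is scored as increase in GAL4-UAS reporter mRNA over DMSO, detected by fluorescent RT-PCR and capillary electrophoresis in HepG2 cells transiently expressing a RORg-Gal4 chimera, 24 h after dosing.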
Sequence of human RAR-related Orphan Receptor gamma (RORg), RORC (gene 6097) (P51449 whole entry, looked up, the tested form may be a part): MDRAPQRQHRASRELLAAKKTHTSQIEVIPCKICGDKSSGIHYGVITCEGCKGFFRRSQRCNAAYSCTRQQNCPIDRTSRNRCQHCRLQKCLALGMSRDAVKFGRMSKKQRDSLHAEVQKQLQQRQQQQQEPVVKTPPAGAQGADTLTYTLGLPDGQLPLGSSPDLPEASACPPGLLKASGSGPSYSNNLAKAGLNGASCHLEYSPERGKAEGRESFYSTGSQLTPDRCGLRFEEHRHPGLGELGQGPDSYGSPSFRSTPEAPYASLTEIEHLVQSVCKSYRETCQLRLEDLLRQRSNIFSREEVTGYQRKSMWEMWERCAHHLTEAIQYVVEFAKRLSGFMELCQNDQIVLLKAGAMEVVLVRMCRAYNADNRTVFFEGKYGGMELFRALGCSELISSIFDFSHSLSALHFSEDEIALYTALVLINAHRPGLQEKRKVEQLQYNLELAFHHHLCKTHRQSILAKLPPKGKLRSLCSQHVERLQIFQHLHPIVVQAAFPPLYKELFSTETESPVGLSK

In test [9] the target is human Retinoid X Receptor beta (RXRb), RXRB (gene 6257) (UniProt P28702). Nature of the test: ATG_RXRb_TRANS: Attagene TRANS-FACTORIAL HepG2 Assay for human Retinoid X Receptor beta (RXRb) (AID 2283013; active means hit-call score of the fitted dose curve at least 0.9, where 1 is the maximum). Summed up: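 HepG2 cells were transiently transfected with multiplexed GAL4-UAS reporters and a chimeric RXRb-Gal4 construct, then exposed for 24 h. Reporter mRNA was quantified by RT-PCR, FAM labeling, HpaI digestion and capillary electrophoresis; gain of signal was scored against DMSO.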
Sequence of human Retinoid X Receptor beta (RXRb), RXRB (gene 6257) (P28702 whole entry, looked up, the tested form may be a part): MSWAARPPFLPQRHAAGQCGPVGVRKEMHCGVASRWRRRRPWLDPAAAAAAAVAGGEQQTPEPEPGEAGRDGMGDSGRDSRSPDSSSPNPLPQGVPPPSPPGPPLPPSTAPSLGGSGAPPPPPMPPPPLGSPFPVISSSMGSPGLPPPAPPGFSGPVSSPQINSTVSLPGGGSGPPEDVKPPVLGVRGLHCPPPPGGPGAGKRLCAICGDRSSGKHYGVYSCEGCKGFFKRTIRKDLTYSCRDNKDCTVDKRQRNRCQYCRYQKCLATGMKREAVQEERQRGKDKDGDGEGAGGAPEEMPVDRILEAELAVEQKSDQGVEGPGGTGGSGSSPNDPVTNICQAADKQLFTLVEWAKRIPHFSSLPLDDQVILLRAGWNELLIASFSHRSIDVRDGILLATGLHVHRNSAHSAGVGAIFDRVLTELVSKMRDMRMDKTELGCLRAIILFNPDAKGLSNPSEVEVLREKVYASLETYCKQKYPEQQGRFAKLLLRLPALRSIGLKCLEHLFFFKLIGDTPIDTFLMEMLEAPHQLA

Read-out in test [10]: Human Leukocyte Antigen - DR isotype (HLADR), HLA-DRA (gene 3122)
Nature of the test: BSK_3C_HLADR: BioMAP Diversity Plus: 3C Assay for Human Leukocyte Antigen - DR isotype (HLADR) Biomarker Activity (AID 2283019).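 On outcome: ELISA of cell-surface HLA-DR on HUVEC 24 h after dosing.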 The note with it: primary human endothelial cells (HUVEC); actives raise or lower the signal. Summed up:
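Endothelial cells from human umbilical vein are treated with test chemical; after 24 h, HLA-DR levels are measured by ELISA. Data are fitted in both directions using DMSO as the baseline.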

Sequence of Retinoic acid receptor RXR-alpha (Homo sapiens) (P19793 whole entry, looked up, the tested form may be a part): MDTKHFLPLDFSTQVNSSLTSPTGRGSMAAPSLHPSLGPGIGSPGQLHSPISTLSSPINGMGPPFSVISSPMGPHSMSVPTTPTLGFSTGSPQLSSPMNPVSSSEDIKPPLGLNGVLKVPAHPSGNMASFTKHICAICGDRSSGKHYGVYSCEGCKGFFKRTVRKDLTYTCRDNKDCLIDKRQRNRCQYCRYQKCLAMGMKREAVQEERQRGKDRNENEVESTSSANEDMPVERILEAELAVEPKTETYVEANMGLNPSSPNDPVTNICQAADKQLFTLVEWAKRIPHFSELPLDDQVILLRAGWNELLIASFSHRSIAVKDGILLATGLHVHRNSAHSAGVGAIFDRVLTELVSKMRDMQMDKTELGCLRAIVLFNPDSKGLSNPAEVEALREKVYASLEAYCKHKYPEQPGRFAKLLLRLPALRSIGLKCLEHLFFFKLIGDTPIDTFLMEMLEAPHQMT
Sequence of human RAR-related Orphan Receptor beta (RORb), RORB (gene 6096) (Q92753 whole entry, looked up, the tested form may be a part): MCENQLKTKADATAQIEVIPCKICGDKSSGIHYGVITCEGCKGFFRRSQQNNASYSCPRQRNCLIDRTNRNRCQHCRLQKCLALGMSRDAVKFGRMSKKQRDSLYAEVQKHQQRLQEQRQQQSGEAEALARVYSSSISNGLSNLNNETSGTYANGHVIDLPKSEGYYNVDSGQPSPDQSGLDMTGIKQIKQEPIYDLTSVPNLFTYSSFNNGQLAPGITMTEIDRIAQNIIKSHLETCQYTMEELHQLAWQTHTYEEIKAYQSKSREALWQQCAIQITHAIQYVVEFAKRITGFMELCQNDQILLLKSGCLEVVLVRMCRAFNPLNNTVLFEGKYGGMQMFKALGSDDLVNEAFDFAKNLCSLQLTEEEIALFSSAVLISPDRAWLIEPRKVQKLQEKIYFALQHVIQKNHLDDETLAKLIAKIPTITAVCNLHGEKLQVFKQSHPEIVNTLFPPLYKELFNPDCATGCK
Sequence of E-selectin (Homo sapiens) (P16581 whole entry, looked up): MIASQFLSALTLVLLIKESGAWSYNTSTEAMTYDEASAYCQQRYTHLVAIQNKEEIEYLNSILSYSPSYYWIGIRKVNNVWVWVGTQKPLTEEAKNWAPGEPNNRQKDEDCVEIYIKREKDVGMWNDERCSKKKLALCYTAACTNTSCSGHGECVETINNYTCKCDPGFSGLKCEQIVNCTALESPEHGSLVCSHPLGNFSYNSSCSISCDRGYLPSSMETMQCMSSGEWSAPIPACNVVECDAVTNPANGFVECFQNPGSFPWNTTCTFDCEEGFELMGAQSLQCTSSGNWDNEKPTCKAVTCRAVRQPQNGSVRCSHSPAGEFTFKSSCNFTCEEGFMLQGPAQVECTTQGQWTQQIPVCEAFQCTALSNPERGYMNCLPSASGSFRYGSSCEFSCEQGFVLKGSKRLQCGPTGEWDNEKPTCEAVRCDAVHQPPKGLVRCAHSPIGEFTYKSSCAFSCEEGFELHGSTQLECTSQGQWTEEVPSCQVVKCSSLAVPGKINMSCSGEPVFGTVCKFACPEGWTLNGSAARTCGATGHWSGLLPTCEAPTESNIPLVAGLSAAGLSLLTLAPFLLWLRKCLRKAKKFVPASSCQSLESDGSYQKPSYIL

As a reminder, the AC50 is the concentration giving half of the maximal activity seen. Take `O=C(O)C(F)(F)C(F)(F)F`: the molecule was classed as inactive in [1], in [2], in [3], in test [4], in test [5] and in test [6]. Moreover, the result in test [7] was inactive. Moreover, the AC50 in test [6] was 23 µM (active).
For the molecule `OC[C@@H](O)[C@@H](O)[C@H](O)[C@@H](O)CO`, the result in test [8] and in test [2] was inactive.
As to `FC(F)(F)C(F)(F)C(F)(F)C(F)(F)CCI`, the molecule was called inactive in test [1], in test [2], in test [4], in test [5], in test [6] and in test [7]. Further, the result in [10] was inactive. The AC50 in test [9] is 123 µM (active).
Take `FC(F)(F)C(F)(F)C(F)(F)C(F)(F)C(F)(F)C(F)(F)C(F)(F)C(F)(F)F`: the molecule was classed as inactive in [1], in test [2], in test [9], in [3], in [4] and in test [5]. The outcome in test [6] and in test [7] was inactive.
With `C=CC(=O)OCC(F)(F)C(F)(F)C(F)(F)C(F)(F)COC(=O)C=C`, the result in test [8], in test [2] and in [3] was inactive. Moreover, the AC50 in [9] is 1.1 µM (active); in test [4], 35.8 µM (active) and 38.1 µM (active); in test [5] it was 20.2 µM (active) and 25.4 µM (active); in test [6], 33.8 µM (active) and 22.1 µM (active); in [7] it was 49.4 µM (active) and 49 µM (active); in test [10] it was 17.2 µM (active) and 18.1 µM (active).
With `CCN(CC)c1ccc2c(C)cc(=O)oc2c1`, the molecule was called inactive in test [8], in test [2], in test [3], in test [4], in test [5] and in [6]. In test [7], the result was inactive. Moreover, the AC50 is 26.5 µM (active) in test [9] and 31.3 µM (active) in [10].
On to `CNC(=S)NC`, for which the call in test [1], in test [9] and in test [3] was inactive.
For the molecule `CCCCCCS`, the call in test [8] and in test [2] was inactive.
Turning to `C=C(C)C(=O)OCC(F)(F)C(F)(F)C(F)(F)C(F)(F)C(F)(F)C(F)(F)C(F)(F)F`, the outcome in test [1], in test [4], in test [5], in test [6] and in [7] was inactive.
In the case of `Cc1ccc(S(=O)(=O)OCC(F)(F)C(F)(F)C(F)(F)C(F)(F)C(F)(F)C(F)F)cc1`, the result in [1], in test [2], in [4], in test [5], in [6] and in test [7] was inactive. The outcome in [10] was inactive. The figures for the AC50 in [9], in test [4] and in test [5] were 7.9 µM (active), 33.4 µM (active) and 44.8 µM (active), respectively.
Take `Oc1ccc(Nc2ccccc2)cc1`: the molecule was called inactive in test [1], in [2], in test [9], in [3] and in test [6]. In addition, the AC50 in [4] is 20 µM (active); in test [5], 13.4 µM (active); in test [7] it was 9.6 µM (active); in test [10], 20 µM (active).
As to `O=C(O)C(F)(OC(F)(F)C(F)(OC(F)(F)C(F)(F)C(F)(F)F)C(F)(F)F)C(F)(F)F` (configuration not stated), the molecule was called inactive in test [1], in test [2], in [4], in [5], in test [6] and in test [7]. The outcome in test [10] was inactive.
For the molecule `CCCCCCCCC(F)(F)C(F)(F)C(F)(F)C(F)(F)C(F)(F)C(F)(F)F`, the result in test [8], in test [2], in test [4], in test [5], in test [6] and in test [7] was inactive. In addition, the AC50 in [9] was 21.2 µM (active).
On to `OCC(F)(F)C(F)(F)C(F)(F)F`, for which the molecule was called inactive in test [1], in [2], in test [9], in test [3], in test [4] and in test [5]. In addition, the outcome in test [6], in test [7] and in test [10] was inactive.
Turning to `CCc1ccc(C(c2ccc(CC)cc2)C(Cl)Cl)cc1`, the molecule was classed as inactive in test [8], in [2], in test [9], in test [3], in test [4] and in [5]. Besides, the AC50 is 12.9 µM (active) in test [6], 10.7 µM (active) in [7] and 11.8 µM (active) in test [10].
For `FC(F)(F)C(F)(F)C(F)(F)C(F)(F)C(F)(F)C(F)(F)C(F)(F)C(F)(F)CCS`, the result in test [2], in test [3], in [4], in test [5], in test [6] and in test [7] was inactive. Besides, in [10], the result was inactive.
Take `C=CC/C=C/C/C=C/C/C=C/C`: the molecule was called inactive in [8], in [2], in test [3], in test [4], in [5] and in [6]. The outcome in test [7] and in [10] was inactive.
`FC(F)(F)C(F)(F)C(F)(F)C(F)(F)C(F)(F)C(F)(F)C(F)(F)Br`: the call in test [2], in test [3], in test [4], in [5], in test [6] and in [7] was inactive.
For `FC(F)(F)C(F)(F)C(F)(F)C(F)(F)C(F)(F)C(F)(F)CCS`, the outcome in test [8], in test [2], in [3], in test [4], in [5] and in test [6] was inactive. Moreover, the outcome in test [7] and in [10] was inactive.
With `OCC(F)(F)C(F)(F)C(F)(F)C(F)(F)C(F)(F)C(F)F`, the call in test [8], in [4], in [5], in test [6], in [7] and in test [10] was inactive.
Take `CCCCCCC(C)OC(=O)CCCCC(=O)OC(C)CCCCCC` (configuration not stated): the molecule was classed as inactive in [2], in test [4], in test [5], in test [6], in test [7] and in test [10].
Turning to `COC(=O)CCC(F)(F)C(F)(F)C(F)(F)C(F)(F)F`, the molecule was classed as inactive in [9], in [3], in test [4], in test [5], in [6] and in [7].
